Source: PubChem BioAssay (several laboratories)
NPR2 activator: GC-B (human) receptor activation; hit rate 0.11% among 370,000; AID 1920062; P20594; activation, % at 10 µM; HEK293-GC-B cells, CNP EC30, cGMP TR-FRET; 0% at EC30 CNP, 100% saturating CNP;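 active = activation at 10 µM reaching about 35% in either raw or pattern-adjusted values, limit read from the data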
CaV13 ICDI inh: Disruptors of the CACNA1D IQ motif to Ca2+-dependent inactivation inhibitor domain association, primary screening, Förster resonance energy transfer in intact living … | HEK cells, CFP/YFP FRET ICDI-IQ, plate reader, 10 min; percent FRET-ratio fall versus neutral wells | inhibition, % at 12.3 µM | hit rate 0.098% among 340,000 | AID 743397;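 active = mean replicate inhibition of at least 30% and at least 1% of replicates passing that level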
NPR1 activator: GC-A (human) enzyme activation. P16066. HEK293 GC-A cells, cGMP TR-FRET, EC30 ANP; 0% at EC30 ANP, 100% saturating ANP. activation, % at 10 µM. hit rate 0.14% among 370,000. AID 1671463; in the data active = activation above about 40%
Rin1-Abl PPI inh: human Rin1-Abl interaction inhibition; P00519+Q13671; TR-FRET Rin1/Abl binding, biochemical; inhibition, % at 7.35 µM; hit rate 0.4% among 360,000; AID 588664; in the data active = inhibition above about 5%, passing the limit was not always enough
Target sequence (P00519 whole entry, looked up): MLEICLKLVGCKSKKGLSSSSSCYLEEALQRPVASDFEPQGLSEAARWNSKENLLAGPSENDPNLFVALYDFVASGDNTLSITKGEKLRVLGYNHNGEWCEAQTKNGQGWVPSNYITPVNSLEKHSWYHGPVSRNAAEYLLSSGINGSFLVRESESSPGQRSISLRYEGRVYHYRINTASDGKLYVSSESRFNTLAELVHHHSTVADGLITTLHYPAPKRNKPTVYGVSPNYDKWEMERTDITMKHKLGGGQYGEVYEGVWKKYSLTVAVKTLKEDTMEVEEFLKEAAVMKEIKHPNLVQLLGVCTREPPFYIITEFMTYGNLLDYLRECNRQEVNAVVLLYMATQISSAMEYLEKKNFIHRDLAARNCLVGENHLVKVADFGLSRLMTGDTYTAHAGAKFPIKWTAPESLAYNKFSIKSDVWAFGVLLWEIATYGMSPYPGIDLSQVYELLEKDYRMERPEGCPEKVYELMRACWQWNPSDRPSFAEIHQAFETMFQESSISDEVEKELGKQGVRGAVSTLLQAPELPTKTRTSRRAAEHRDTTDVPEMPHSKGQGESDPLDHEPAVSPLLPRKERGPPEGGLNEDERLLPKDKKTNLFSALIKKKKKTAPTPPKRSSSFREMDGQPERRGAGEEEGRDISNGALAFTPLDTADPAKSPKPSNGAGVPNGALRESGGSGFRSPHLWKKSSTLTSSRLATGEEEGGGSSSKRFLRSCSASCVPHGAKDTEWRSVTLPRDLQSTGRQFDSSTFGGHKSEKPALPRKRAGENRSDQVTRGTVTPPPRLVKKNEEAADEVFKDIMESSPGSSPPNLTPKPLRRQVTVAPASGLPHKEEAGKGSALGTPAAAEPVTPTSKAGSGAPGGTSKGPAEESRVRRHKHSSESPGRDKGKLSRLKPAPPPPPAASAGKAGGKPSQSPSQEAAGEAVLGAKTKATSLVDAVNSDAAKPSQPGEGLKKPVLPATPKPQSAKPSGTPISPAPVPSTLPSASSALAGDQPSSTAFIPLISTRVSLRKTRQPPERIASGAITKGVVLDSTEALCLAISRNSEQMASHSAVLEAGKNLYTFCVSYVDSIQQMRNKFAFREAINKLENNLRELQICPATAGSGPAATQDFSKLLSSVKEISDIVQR
Target sequence (Q13671 whole entry, looked up): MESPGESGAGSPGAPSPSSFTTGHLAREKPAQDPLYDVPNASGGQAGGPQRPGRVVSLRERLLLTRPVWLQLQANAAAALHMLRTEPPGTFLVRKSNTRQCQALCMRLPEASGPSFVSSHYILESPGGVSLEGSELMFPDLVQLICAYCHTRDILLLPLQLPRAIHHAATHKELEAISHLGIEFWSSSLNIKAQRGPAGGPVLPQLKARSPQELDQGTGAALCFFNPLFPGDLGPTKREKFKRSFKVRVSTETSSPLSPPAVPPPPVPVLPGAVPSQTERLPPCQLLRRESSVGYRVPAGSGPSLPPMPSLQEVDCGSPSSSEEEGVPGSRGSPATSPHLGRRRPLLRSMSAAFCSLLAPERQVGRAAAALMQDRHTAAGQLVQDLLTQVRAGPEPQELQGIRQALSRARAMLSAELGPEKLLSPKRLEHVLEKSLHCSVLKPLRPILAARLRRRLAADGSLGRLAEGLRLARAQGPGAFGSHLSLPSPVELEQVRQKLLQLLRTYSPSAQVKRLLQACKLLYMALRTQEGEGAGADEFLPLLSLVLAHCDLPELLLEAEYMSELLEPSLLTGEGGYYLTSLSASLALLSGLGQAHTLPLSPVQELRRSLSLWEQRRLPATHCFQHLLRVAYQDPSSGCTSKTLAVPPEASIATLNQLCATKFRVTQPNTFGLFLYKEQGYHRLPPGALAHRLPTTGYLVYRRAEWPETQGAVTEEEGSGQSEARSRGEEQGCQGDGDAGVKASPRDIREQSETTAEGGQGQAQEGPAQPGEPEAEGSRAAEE
Rin1 Abl conf: Rin1-Abl interaction inhibition confirmation; shares compounds with Rin1-Abl PPI inh; TR-FRET Rin1-Abl binding, purified proteins; inhibition, % at 7.35 µM; hit rate 49% among 1,300
GFP quencher: quenches GFP fluorescence, counter-screen for Rin1-Abl inhibitors; shares compounds with Rin1-Abl PPI inh; inhibitors/quenchers counterscreen; inhibition, % at 6.75 µM; hit rate 8.5% among 1,300; AID 602125;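 note: ABL1-eGFP fusion protein alone without its partner RIN1-SBP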
GFP quench dose: counter-screen for Rin1-Abl inhibitors: GFP quenchers, dose response; shares compounds with Rin1-Abl PPI inh; GFP fluorescence interference/quenching counterscreen; IC50, µM; 230 tested, under 10 active; AID 602182; call rule not given here;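 note: ABL1-eGFP fusion protein alone without its RIN1 binding partner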
A number is an active result; n = inactive; x = no result given. Sampled rows, rich in hits. Any-hit rate of the full collection: about 0.67%. Cut-off read from the data, not from the text of the source, unless noted: active = inhibition above about 6.5%; inactive = the rest.

SMILES | NPR2 activator | CaV13 ICDI inh | NPR1 activator | Rin1-Abl PPI inh | Rin1 Abl conf | GFP quencher | others
COc1ccc(NC(=O)C2(C)Cc3c(-c4cccc(C(N)=O)c4)ccnc3O2)cc1 (stereo not drawn) | n | n | n | 10 | n | n
O=C1c2cccc3cccc(c23)C(=O)N1/N=C/c1ccc(O)cc1O | n | n | n | n | x | x
NC(=O)c1cccc(-c2ccnc3c2CC(C(=O)Nc2ccc(Cl)cc2)O3)c1 (stereo not drawn) | n | n | n | n | x | x
Brc1ccc(N=NNc2ccccc2)cc1 | n | n | 45 | 5.8 | n | n
O=C(COC(=O)CCCOc1ccc(Cl)cc1Cl)Nc1cccc(Cl)c1 | n | n | n | n | x | x
COCCCn1c2nc3ccccc3nc2c2c(=O)n(Cc3ccc(Cl)cc3)cnc21 | n | x | n | n | x | x
CN(C)c1ccc(CNC(=O)C2Cc3c(-c4cccc(C(N)=O)c4)ccnc3O2)cc1 (stereo not drawn) | n | n | n | 7.0 | 7.2 | n
COc1cc(OC)c2c(c1O)OC(c1ccccc1)CC2=O (stereo not drawn) | n | x | n | 16 | 9.2 | n
COC(=O)C1CCN(CC(=O)Nc2ccc3c(c2)OCCO3)CC1 | n | n | n | n | x | x
O=c1c(O)c(-c2ccc(O)c(O)c2)oc2cc(O)ccc12 | n | x | n | 23 | 22 | n | GFP quench dose=n
CCCS(=O)(=O)NC(=O)C1(C)CCCN(C(=O)c2ccc(F)c(Cl)c2)C1 (stereo not drawn) | n | n | n | 17 | n | n
Nc1ccc2[nH]c(=S)[nH]c2c1 | n | n | n | n | x | x
Cc1ccc(-c2nc(C3CCCN(S(=O)(=O)c4ccc(C)c(C)c4)C3)no2)cc1 (stereo not drawn) | n | x | n | x | x | x
CCOc1ccc2nc(NCCCNS(=O)(=O)c3ccccc3)c(C#N)cc2c1 | n | n | n | n | x | x
CN(C)c1ccc(CNC(=O)C2(C)Cc3c(-c4cccc(C(N)=O)c4)ccnc3O2)cc1 (stereo not drawn) | n | n | n | 16 | 8.3 | n
C=CCn1c(SCC(=O)N2CCOCC2)nnc1C(C)NC(=O)c1ccccc1 (stereo not drawn) | n | x | n | 7.2 | n | n
CC1(Cc2ccc(OC(F)(F)F)cc2)C(=O)Nc2ccc(OC(F)(F)F)cc21 (stereo not drawn) | n | n | n | 7.4 | n | n
C=CCn1c(SCCOc2ccccc2)nnc1C(C)NC(=O)c1ccccc1 (stereo not drawn) | n | n | n | n | x | x
O=C(Nc1cccc(NC(=O)c2cccnc2)c1)c1cccnc1 | n | x | n | 8.6 | n | n
COc1ccccc1OCc1ccc(C(=O)N2CCN(C(=O)c3ccco3)CC2)cc1 | n | x | n | 10 | 21 | n | GFP quench dose=n
O=C(OCc1cn(Cc2ccc(F)cc2)nn1)N1CCCC1 | n | x | n | x | x | x
C[C@H](CO)N1C[C@H](C)[C@@H](CN(C)S(=O)(=O)c2ccc(F)cc2)Oc2ccc(NC(=O)C3CC3)cc2C1=O | n | n | n | 14 | 14 | n
Cn1c(=O)c(NCCO)c2c3c(cccc31)C(=O)c1ccccc1-2 | n | x | n | n | x | x
C[C@@H]1CN([C@@H](C)CO)C(=O)c2cc(NC(=O)CCC(F)(F)F)ccc2O[C@H]1CN(C)S(=O)(=O)c1ccc(Cl)cc1 | n | n | n | n | x | x
CCOC(=O)CCCCCC(=O)Nc1ccc2c(c1)CC(=O)N([C@H](C)CO)C[C@@H](C)[C@H](CN(C)Cc1ccc3c(c1)OCO3)O2 | n | n | n | 16 | 18 | n | GFP quench dose=n
SMILES | NPR2 activator | CaV13 ICDI inh | NPR1 activator | Rin1-Abl PPI inh | Rin1 Abl conf | GFP quencher | others
Cc1ccc(Cn2cc(CN3[C@@H](CC(C)C)COc4cc(Br)ccc4S3(=O)=O)nn2)cc1 | n | x | n | x | x | x
CC(=O)Nc1ccc(-c2ccnc3c2CC(C)(C(=O)NCc2ccc(N4CCN(C)CC4)cc2)O3)cc1 (stereo not drawn) | n | n | n | 8.7 | 6.6 | n
CC(C)C[C@H]1COc2cc(Br)ccc2S(=O)(=O)N1Cc1cn(CCC2OCCO2)nn1 | n | x | n | x | x | x
COc1cc(CNc2ccc3[nH]c(=O)[nH]c3c2)ccc1OCc1ccccc1C | n | n | n | n | x | x
Cn1c(SCC(=O)NCC2CCCO2)ncc(C(=O)Nc2ccc(F)cc2)c1=O (stereo not drawn) | n | n | n | n | x | x
CCCC[C@@H](CCCc1ccc(F)cc1)CCC(=O)N(c1ccccc1)c1ccccc1 | n | x | n | x | x | x
COC(=O)[C@@]12CCCCC3=C1N(CCC3)C(=O)[C@H]2CC(=O)N1CCN(C(=O)C2CC2)CC1 | n | x | n | x | x | x
Cc1ccc(S(=O)(=O)N2CCN(C(=O)CSc3ccccn3)CC2)c(C)c1 | n | n | n | 8.2 | n | n
O=C(Nc1cccc(F)c1)c1cccnc1 | n | n | n | n | x | x
CC1CC(C)CN(CC(=O)Nc2ccc3c(c2)OCCO3)C1 (stereo not drawn) | n | x | n | 6.3 | n | n
O=C1c2cccn2CC2Cc3ccccc3N12 (stereo not drawn) | n | x | n | x | x | x
C[C@@H]1CCCCO[C@@H](CN(C)S(=O)(=O)c2cccs2)[C@@H](C)CN([C@H](C)CO)C(=O)c2cc(NS(=O)(=O)c3ccccc3)ccc2O1 | n | n | n | 69 | 67 | n | GFP quench dose=n
CCCC[C@@H]1C(=O)N2N=Cc3cc(C)c(C)cc3[C@H]2N2N=Cc3cc(C)c(C)cc3[C@@H]12 | n | x | n | x | x | x
C#CCOCCOCCOCCNc1nc(N2CCOCC2)nc(N2CCN(C(=O)[C@H](Cc3ccc(O)cc3)n3cc([C@@H](N)C(C)CC)nn3)CC2)n1 (stereo partly drawn) | n | n | n | 11 | 14 | n
NC(=O)c1cccc(-c2ccnc3c2CC(C(=O)Nc2ccccc2)O3)c1 (stereo not drawn) | n | n | n | 12 | 8.6 | n
C=CCOc1ccc(/C=N/NC(=O)C(=O)Nc2ccccn2)cc1OC | n | n | n | 6.5 | 14 | n
COc1ccc(CN2CCC(CNC(=O)NC3CCCC3)CC2)cc1 | n | x | n | x | x | x
COc1ccc(S(=O)(=O)N(C)C[C@H]2Oc3ccc(NC(=O)CCC(F)(F)F)cc3C(=O)N([C@H](C)CO)C[C@@H]2C)cc1 | n | n | n | 16 | 15 | n
O=C(NCc1nnnn1-c1ccc(F)cc1)C(=O)c1c[nH]c2ccccc12 | n | n | n | n | x | x
O=C1CC(c2ccc(O)c(O)c2)Oc2c1ccc(O)c2O (stereo not drawn) | n | x | n | 49 | 46 | 25
